High-throughput results deposited in PubChem by several laboratories.
BoNT-F LC inh: inhibitors of Botulinum neurotoxin F light chain protease; Multiplex microsphere protease cleavage assay, flow cytometry; inhibition, % at 10 µM; hit rate 0.22% among 360,000; in the data active = inhibition above about 35%, passing the limit was not always enough; inconclusive = no clear call, values can overlap the other calls; also: plate controls were buffer without enzyme for full effect and enzyme alone for no effect
Anthrax LF inh2: blocks Bacillus anthracis lethal factor protease; inhibition, % at 10 µM; multiplex microsphere protease cleavage assay, LF; hit rate 0.12% among 360,000; AID 588501; P15917; also: plate controls were buffer without enzyme for full effect and enzyme alone for no effect
Target sequence (P15917 whole entry, looked up): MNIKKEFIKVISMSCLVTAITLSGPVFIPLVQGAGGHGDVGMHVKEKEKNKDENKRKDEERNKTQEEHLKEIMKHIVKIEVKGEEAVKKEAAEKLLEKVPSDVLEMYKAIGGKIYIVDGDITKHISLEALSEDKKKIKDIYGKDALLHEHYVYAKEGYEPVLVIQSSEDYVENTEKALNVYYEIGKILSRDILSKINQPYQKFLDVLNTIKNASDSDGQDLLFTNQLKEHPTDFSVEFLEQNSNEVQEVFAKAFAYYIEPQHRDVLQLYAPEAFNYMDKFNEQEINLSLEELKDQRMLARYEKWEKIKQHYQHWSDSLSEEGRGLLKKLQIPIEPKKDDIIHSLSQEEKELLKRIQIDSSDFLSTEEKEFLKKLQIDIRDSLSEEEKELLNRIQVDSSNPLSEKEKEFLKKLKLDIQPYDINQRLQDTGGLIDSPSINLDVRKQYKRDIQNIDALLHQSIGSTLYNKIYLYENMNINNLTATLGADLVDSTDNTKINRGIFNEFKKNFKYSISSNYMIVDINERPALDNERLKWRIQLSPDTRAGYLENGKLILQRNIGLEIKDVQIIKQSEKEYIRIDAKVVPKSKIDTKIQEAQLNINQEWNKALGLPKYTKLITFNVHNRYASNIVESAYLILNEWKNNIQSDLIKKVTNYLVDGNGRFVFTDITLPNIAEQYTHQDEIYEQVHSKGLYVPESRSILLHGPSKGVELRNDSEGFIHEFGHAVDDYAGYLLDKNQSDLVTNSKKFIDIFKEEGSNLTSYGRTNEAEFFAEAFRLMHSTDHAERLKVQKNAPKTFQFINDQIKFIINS
BH1578 lux ind: induces V. cholerae light production without autoinducers | V. cholerae BH1578 lux reporter, luminescence, 6 h | activation, % at 18.7 µM | hit rate 0.16% among 350,000 | AID 588436; in the data active = activation mostly above about 9.7%, no sharp cut-off; inconclusive = no clear call, values can overlap the other calls; inactive = mostly below about 3.7%
Autofluor counter: flagged as autofluorescent in microsphere protease counterscreen. compound autofluorescence counterscreen, microsphere flow cytometry; stronger effect = higher value. fluorescence intensity (test concentration not listed). hit rate 3.1% among 360,000; in the data active = fluorescence intensity above about 16000; inconclusive = no clear call, values can overlap the other calls
BoNT-A LC inh2: inhibitors of Botulinum neurotoxin A light chain protease. multiplex microsphere protease substrate cleavage, flow cytometry. inhibition, % at 10 µM. hit rate 0.17% among 360,000. AID 588499; also: plate controls were buffer without enzyme for full effect and enzyme alone for no effect
BJeLR lethal: kills HRASV12-expressing BJeLR cells; BJeLR (HRASV12) viability, CellTiter-Glo ATP luminescence, 48 h; AID 1554; hit rate 0.17% among 300,000; inhibition, % (no concentration beside the values); in the data active = inhibition above about 50%; inconclusive = no clear call, values can overlap the other calls
BoNT-A LC CP1: blocks botulinum neurotoxin A light chain protease | hit rate 3% among 720 | multiplex microsphere protease assay, flow cytometry | shares compounds with BoNT-F LC inh | inhibition, % at 10 µM; in the data active = inhibition above about 32%
BoNT-F LC CP1: inhibitors of Botulinum neurotoxin F light chain protease. shares compounds with BoNT-F LC inh. multiplex microsphere protease cleavage assay, flow cytometry. inhibition, % at 10 µM. 720 tested, under 10 active; call rule not given here
LF protease CP1: inhibitors of Bacillus anthracis lethal factor protease; 720 tested, under 10 active; inhibition, % at 10 µM; multiplex microsphere protease cleavage assay, LF; AID 602142; shares compounds with BoNT-F LC inh; call rule not given here
Starred values were filed as active, the others as inactive; i = inactive; u = inconclusive; x = not tested or not shown. Only some compounds are listed: those with a hit (about 3.7% of all), similar ones and a draw of the others. Rule as the data show it, unless noted: active = inhibition above about 30%; inconclusive = no clear call, values can overlap the other calls; inactive = below that.

SMILES	BoNT-F LC inh	Anthrax LF inh2	BH1578 lux ind	Autofluor counter	BoNT-A LC inh2	BJeLR lethal	BoNT-A LC CP1	BoNT-F LC CP1	LF protease CP1
CC(C)(C)C(=O)c1sc2nc(-c3cccs3)cc(C(F)(F)F)c2c1N	22	34*	0	7776	34*	-2	24	12	9
O=C(C[C@H]1C/C=C\C[C@@H](Cc2ccc(F)cc2)C(=O)OC[C@H]2CCCN2C1=O)NCCO	-22	-6	-1	3934	-1	x	x	x	x
O=C(Cc1ccccc1)c1ccc(Cl)cc1	u	30*	i	3769	u	-3	2	-3	-5
CCCN1C(=O)c2ccccc2NC1c1cc(OC)c(OC)c(OC)c1 (configuration not stated)	2	-2	0	4769	1	-3	x	x	x
O=C(O)CSc1nnc(-c2ccc(Cl)cc2)n1-c1ccccc1	36*	-3	i	4072	0	-2	-1	3	-3
Cc1cc2nc(-c3ccc(C#N)cc3)c(Cc3ccsc3)n2c(C)c1Br	-8	4	x	6149	5	x	x	x	x
Cc1cc(Cl)c(S(=O)(=O)N2CCN(c3ccc(F)cc3)CC2)cc1OCC(N)=O	0	2	11	3071	0	35	x	x	x
C=CC[C@H](CC(=O)N(CCO)Cc1ccccc1)C(=O)N[C@@H](COC(=O)[C@@H](CC=C)Cc1ccc(F)cc1)Cc1c[nH]c2ccccc12	-4	-6	i	2955	0	x	x	x	x
Cc1cc(C)c(C#N)c(SCC(=O)c2ccccc2)n1	-4	0	0	2212	0	3	x	x	x
Nc1[nH]c(C(=O)c2ccccc2)c(-c2ccccc2C(F)(F)F)c1C(=O)NCc1ccc(F)cc1	3	7	x	6071	0	x	x	x	x
O=C(CCS(=O)(=O)c1ccc(Cl)cc1)Nc1nc(-c2cccnc2)cs1	4	4	i	4871	51*	-5	0	-6	2
C(=C\c1ccccc1)/CSc1nnc(-c2ccncc2)n1Cc1ccco1	-3	-1	0	2992	0	2	x	x	x
O=C(Nc1ccccc1)c1ccc(S(=O)(=O)Nc2cccc(O)c2)cc1	-2	-1	0	5682	0	9	0	-7	-4
CCN(CC)c1cc(C)c(C#N)c2nc3ccccc3n12	u	-11	0	4281	-8	12	x	x	x
O=c1[nH][nH]c(-c2ccccc2O)c1C(C[N+](=O)[O-])c1ccc(Cl)cc1Cl (configuration not stated)	-16	-6	2	7029	0	-17	x	x	x
CC(Oc1ccc(Br)cc1)c1nc2c3ccccc3nc(=S)n2[nH]1 (configuration not stated)	36*	-2	-1	3418	4	3	-1	-4	-2
N#Cc1ccc(S(=O)(=O)NC2CCCCNC2=O)cc1 (configuration not stated)	42*	0	i	3770	-1	-2	1	-8	0
COc1ccccc1CNC(=O)C1(C)CCN1C(=O)C1(c2ccccc2)CC1 (configuration not stated)	-5	0	-1	3977	0	x	x	x	x
CCCCn1nnnc1C(c1ccccc1)N1CCN(c2c(Cl)cncc2Cl)CC1 (configuration not stated)	-1	-4	x	6085	-1	x	x	x	x
CCN(CC)C(=O)c1sc2nc(-c3cccs3)cc(-c3ccc(Cl)cc3)c2c1N	14	39*	-1	4742	53*	4	16	1	12
CC1(C(=O)NCC2CC2)Cc2c(-c3cccc(C(F)(F)F)c3)ccnc2O1 (configuration not stated)	-3	0	0	4237	0	x	x	x	x
COc1cc(CC(NC(C)=O)C(=O)NC2CCN(C(=O)c3ccc(C)cc3)CC2)cc(OC)c1 (configuration not stated)	43*	5	i	2861	0	-12	-1	-5	0
COCCNC(=O)c1cc2c(=O)n3cccc(C)c3nc2n(Cc2ccncc2)c1=N	1	-7	0	5865	1	-11	x	x	x
COc1cccc(N2CC(O)Cn3c2nc2c3c(=O)[nH]c(=O)n2C)c1 (configuration not stated)	41*	4	i	3007	7	-10	1	-2	0
COc1ccc(S(=O)(=O)N2CCCC(c3cc(C(=O)NCc4cccnc4)no3)C2)cc1 (configuration not stated)	2	-2	0	3094	0	x	x	x	x
SMILES	BoNT-F LC inh	Anthrax LF inh2	BH1578 lux ind	Autofluor counter	BoNT-A LC inh2	BJeLR lethal	BoNT-A LC CP1	BoNT-F LC CP1	LF protease CP1
C/C(=N\NC(=O)c1cc2ccccc2cc1O)c1ccc(C)o1	-10	0	0	5704	0	9	x	x	x
Cc1nc2ccc(NC(=O)COc3cccc(F)c3)cc2s1	38*	-3	i	4736	5	0	2	-1	0
O=C(O)CS(=O)(=O)CC(=O)NCc1cccc(C(F)(F)F)c1	50*	2	-1	2638	4	1	0	-6	-2
Cc1nnc(SCC(=O)NC(C)(C)C)n1C1CCCCC1	40*	0	0	2608	3	0	3	12	1
CC1=CCC[C@@H]2[C@]3(CC/C(=C/CO)CO)CO[C@@]2(C1)[C@@H](O)C[C@H]3C	8	0	0	5739	1	x	x	x	x
CNC(=O)Cn1c(=O)n(C)c2ccccc21	3	-1	1	2122	0	5	x	x	x
COc1ccc(-c2ccnc(SCC(=O)c3ccc(Cl)cc3)n2)cc1	70*	38*	0	6905	8	0	0	-4	-2
Cc1ccc(S(=O)(=O)N2CCN(C(=O)CC(C)C)CC2)cc1	-3	-4	i	4590	0	-2	x	x	x
COc1ccc(Cl)cc1C(=O)NCCN1CCOCC1	x	x	0	x	x	6	x	x	x
COCCCN1C(=O)C(CC(=O)NCC2CCCCC2)CC(C(=O)N(C(C)C)C(C)C)=C1C (configuration not stated)	-11	-5	x	5444	0	x	x	x	x
Cc1cccc(CN2CCN([C@@H]3CS(=O)(=O)N[C@H]3COCc3ccccc3)CC2)c1	0	-7	x	6030	0	x	x	x	x
Cc1ccc2cc(C#N)c(N3CCN(C(=O)c4cccs4)CC3)nc2c1	40*	-12	0	3441	-3	-2	-3	-10	-5
Cc1cc(C)cc(N2C(=O)NC(=O)/C(=C\c3cccn3-c3ccccc3)C2=O)c1	68*	31*	0	6580	6	2	0	-3	3
O=C(Nc1cnn(Cc2ccc(F)cc2)c1)c1cc2nc(-c3ccco3)cc(C(F)(F)F)n2n1	4	-3	i	3265	0	-7	1	4	-4
CSc1ncc(Cl)c(C(=O)Nc2ccccc2C)n1	-12	30*	i	3352	1	-7	0	-5	-2
CCCCCOc1ccc(C(=O)NC(C(=O)O)C(C)C)cc1 (configuration not stated)	39*	4	i	6207	u	-2	0	-2	-2
